Out of some 69,000 compounds screened, about 8,600 (12%) showed an effect of 50% or more. The sample holds strong results, similar compounds and a random draw of the others, so the mix is not that of the screen.

This test deals with Plasmodium berghei. Put plainly: Screen against P. berghei liver stage (PbLuc), transformed with Luciferase, at 10uM. It is filed as functional, HepG2. The following applies: tested at 10 uM.
For the compound `CCN(CC)CCNC(=O)CCc1c(C)nn(-c2ccccc2Cl)c1C`, the INHIBITION is reported as 48%.

As to `Cc1ccc(C(=O)NCCCNS(C)(=O)=O)cc1C`, the INHIBITION came out at -43.2%.

Take `O=C(CSc1ccc(F)cc1F)NS(=O)(=O)c1ccc2c(c1)OCCO2`: the INHIBITION was -16.45%.

On to `Cn1c(=O)oc2ccc(S(=O)(=O)N3CCC(c4ccccc4)C3)cc21` (stereo not drawn), for which the INHIBITION is on record as -5.26%.

Turning to `Cc1cc(C2CCCN(CCc3ccccn3)C2)n[nH]1` (stereo not drawn), the INHIBITION was determined as -0.0706%.

For `CCCN(Cc1cccc(OCCO)c1)Cc1ccccc1OC`, the INHIBITION is given as 25%.

On to `CCCc1nc(CN2CCCN(Cc3nccn3C)CC2)no1`, for which the INHIBITION was 25.6%.

For `CC(=O)c1ccc(N2CCN(C(=O)c3cnn4c3OCCC4)CC2)cc1`, the INHIBITION was determined as 16%.

Regarding `CC(C)(Oc1ccc(C(N)=O)cc1)C(=O)N(CCC#N)CC1CCCO1` (stereo not drawn), the INHIBITION amounted to 28.3%.

For `CC(C)OCCCN(Cc1cnn(C)c1)Cc1ccccn1`, the INHIBITION stood at -51.3%.

Take `Cc1nccn1C1CCCN(C(=O)c2cccc(OCC(N)=O)c2)C1` (stereo not drawn): the INHIBITION was -0.219%.

For `COc1ncccc1CNC(=O)c1cc(C)on1`, the INHIBITION is -41.1%.

Regarding `CC(C)c1nc(C2CCCN2Cc2ccncc2Cl)no1` (stereo not drawn), the INHIBITION amounted to 53.9%.

`COc1cc(CNC(C)c2nnc3n2CCC3)cc(OC)c1` (stereo not drawn): the INHIBITION amounted to 37.8%.

Consider `COc1c(CNC2CCCOc3ccc(F)cc32)c(C(C)C)nn1C` (stereo not drawn), for which the INHIBITION is 0.914%.

For the compound `COc1cc(C2(C(=O)NC3CCC4(CC3)OCCO4)CC2)ccc1C`, the INHIBITION is 10.3%.

As for `NC(=O)c1cc(-c2cccc(C(=O)O)c2)cs1`, the INHIBITION is given as 29.8%.

On to `O=C(c1cnccn1)N1C[C@H]2CC[C@@H](C1)N(S(=O)(=O)c1cccnc1)C2`, for which the INHIBITION is recorded as -6.34%.

Consider `COCCN(C)[C@@H]1c2ccccc2C2(CCNCC2)[C@H]1O`, for which the INHIBITION is 15.12%.

Consider `Cc1cccc(CN2CCC3(CC2)NC(=O)CC3c2ccccc2)n1` (stereo not drawn), for which the INHIBITION turned out to be 37.1%.

Consider `O=C1CCCN1CCN1CC[C@@]2(O)CCN(c3ncccn3)C[C@H]2C1`, for which the INHIBITION came out at 51.2%.

For the compound `CS(=O)(=O)N1CCC2(CC1)CN(CC1CCOC1)c1ccccc12` (stereo not drawn), the INHIBITION is reported as 39.4%.

Turning to `Cc1cnc(CN(C)Cc2cc3c(cc2OC(F)F)OCO3)o1`, the INHIBITION was 60%.

Regarding `CN(Cc1nnc2n1CCC2)S(=O)(=O)c1ccc(Br)cc1Cl`, the INHIBITION is reported as 52.6%.

In the case of `CN(Cc1cccs1)C(=O)CN1C(=O)c2cc(Cl)c(Cl)cc2C1=O`, the INHIBITION stood at 14.8%.

Regarding `O=C(O)c1cccnc1CN1CCCCC1CCc1cccc(O)c1` (stereo not drawn), the INHIBITION is given as 41.2%.

In the case of `Cc1nn(CC(C)C)c(N(C)C)c1CNCc1cc2ccccc2[nH]1`, the INHIBITION amounted to 67.3%.

On to `N#CCCN(Cc1cccnc1)C(=O)c1ccc(-n2cnnn2)cc1`, for which the INHIBITION is given as 18.6%.

Consider `CCS(=O)(=O)N1C[C@@H](O)[C@H](Oc2cccc(F)c2)C1`, for which the INHIBITION is on record as -18.8%.

In the case of `CCn1nc(C)cc1C(=O)OCCNc1ncnc2ccccc12`, the INHIBITION came out at 83.2%.

For `O=C1N(Cc2cccnc2)CCC12CCCN(c1ncccn1)C2` (stereo not drawn), the INHIBITION is 87.2%.

Turning to `CN(C)c1cc(CNC(=O)Nc2nnc(C3CC3)s2)ccn1`, the INHIBITION is on record as -27.8%.

Take `COCCCN1C(=O)CC[C@H]2CN(c3cnc4ccccc4n3)CC[C@H]21`: the INHIBITION is given as 28.5%.

`CC1N(c2cnn(C)c2)C(=O)COC12CCN(c1ccccn1)CC2` (stereo not drawn): the INHIBITION is on record as 39.5%.

Regarding `COc1ccc(C(=O)N2C[C@@H]3CC[C@H]2CN(C)C3)cc1Cl`, the INHIBITION worked out at 32.3%.

Turning to `c1ccc(OCCN2CCN(c3ncnc4[nH]ccc34)CC2)cc1`, the INHIBITION is 35.1%.

With `CN(C)c1cc(C(=O)N2CCN(c3nccs3)CC2)ccn1`, the INHIBITION is reported as -43.9%.

Consider `Cc1ncsc1CCC(=O)NCc1csc(N2CCCC2)n1`, for which the INHIBITION turned out to be -20.8%.

As for `CC(C)Cc1noc(CN2CCC(NC(=O)c3cccs3)CC2)n1`, the INHIBITION is 53.5%.

As for `Cc1nnsc1C(=O)N1CCCC(n2nnc3cc(F)ccc32)C1` (stereo not drawn), the INHIBITION amounted to 52%.

Take `O=C(O)Cc1cccc(-n2ccnc2-c2ccc(F)c(Cl)c2)c1`: the INHIBITION is reported as -10.5%.

Take `CCN(CC1CCOC1)C(=O)Cn1nnn(-c2cccs2)c1=O` (stereo not drawn): the INHIBITION is 12.8%.

As to `O=C(c1cc2c(s1)CCC2)N1CCCC1c1noc(C2CC2)n1` (stereo not drawn), the INHIBITION is recorded as -56.7%.

`O=S(=O)(NCC1COCc2c(-c3ccncc3)nnn2C1)C1CC1` (stereo not drawn): the INHIBITION was 18.3%.

In the case of `Cc1ccc(S(=O)(=O)n2ccc(C(=O)NCC(F)(F)F)c2)cc1`, the INHIBITION stood at 53.8%.

Take `CNc1cc(C)nc(-c2cc(NC)nc3[nH]ccc23)n1`: the INHIBITION was -8.51%.

On to `O=C(NCc1nnc2n1CCC2)c1cn(-c2ccccc2)nn1`, for which the INHIBITION was 13.6%.

As to `Cc1cncc(C2CCN(Cc3ccncc3)CC2)n1`, the INHIBITION is listed as 23.3545%.

As to `CSc1sc(NC(=O)Cc2c(C)nc(C)[nH]c2=O)nc1C`, the INHIBITION was 71.4%.

Regarding `CSc1ccc(CNc2ccccc2CN2CCC(O)CC2)cc1`, the INHIBITION is -23.1%.

As for `Cc1nn(C)cc1C(=O)N1CCCC(n2nnc3cc(F)ccc32)C1` (stereo not drawn), the INHIBITION was -3.31%.

On to `Cn1cnc2c1C(COCc1ccccc1)N(Cc1ccncc1)CC2` (stereo not drawn), for which the INHIBITION turned out to be 15.9%.

With `O=C(c1ccco1)N1CCC2(CCC(=O)N2Cc2ccncc2)CC1`, the INHIBITION is 8.74%.

The record behind these values is ChEMBL document CHEMBL4513216, “Probing the Open Global Health Chemical Diversity Library for Multistage-Active Starting Points for Next-Generation Antimalarials” (ACS Infect Dis, 2020).
